Results with a measured potency or affinity are listed apart. Calls of active or inactive are those of the source. No rule for the calls is given here.

A short description of the assay: HepG2 cell cytotoxicity, dose response, cytotoxicity control, plate reader, cherry-pick, antagonist series (AID 743416). As to conditions: series mostly up to 26 µM.
Take `C[C@H]1CCCCO[C@@H](CN(C)C(=O)Nc2ccccc2)[C@@H](C)CN([C@@H](C)CO)C(=O)c2cc(NC(=O)NC3CCCCC3)ccc2O1`: the compound was called inactive.

In the case of `COc1ccc2[nH]c3c(c2c1)CCN1C(=O)N([C@@H](C)C(=O)NCc2ccc(C)cc2)C(=O)[C@]31C`, the compound was classed as inactive.

Regarding `Cc1ccc(-n2cc(CN(C)Cc3nccn3C)c(-c3cccc(C)c3)n2)cc1`, the call was inactive.

With `C[C@H](CO)N1C[C@H](C)[C@H](CN(C)C(=O)Nc2ccccc2)OCCCC[C@H](C)Oc2ccc(NC(=O)Nc3ccccc3)cc2C1=O`, the compound was called inactive.

With `N#Cc1cccc(-c2ccc(C3[C@@H]4CN(C(=O)c5ccccn5)C[C@H]3N4)cc2)c1` (stereo partly drawn), the compound was called inactive.

As to `C[C@H](CO)N1C[C@H](C)[C@H](CN(C)C(=O)Nc2ccc3c(c2)OCO3)OCCCC[C@H](C)Oc2ccc(NC(=O)C3CCCCC3)cc2C1=O`, the compound was called inactive.

With `C[C@H](CO)N1C[C@H](C)[C@H](CN(C)C(=O)Nc2ccccc2)OCCCC[C@H](C)Oc2ccc(NC(=O)CCC(F)(F)F)cc2C1=O`, the call was inactive.

Consider `C[C@H](CO)N1C[C@H](C)[C@H](CN(C)C(=O)Nc2ccc(F)cc2)OCCCC[C@H](C)Oc2ccc(NC(=O)Nc3ccc(F)cc3)cc2C1=O`, for which the call was inactive.

Take `CC[C@H](CO)Oc1cc(NCc2ccc(Cl)c(Cl)c2)c2ncn(C(C)C)c2c1`: the compound was classed as inactive.

As for `C[C@H](CO)N1C[C@H](C)[C@H](CN(C)C(=O)Nc2ccccc2)OCCCC[C@H](C)Oc2ccc(NC(=O)C3CCCCC3)cc2C1=O`, the compound was classed as inactive.

In the case of `C[C@H]1CCCCO[C@@H](CN(C)C(=O)Nc2ccc3c(c2)OCO3)[C@@H](C)CN([C@@H](C)CO)C(=O)c2cc(NC(=O)NC3CCCCC3)ccc2O1`, the outcome was inactive.

`COCC(=O)N1CCCCN2[C@H](CO)[C@H](c3ccc(-c4cccc(C)c4)cc3)[C@@H]2C1`: the compound was classed as inactive.

With `Cc1cccc(-c2ccc([C@H]3[C@@H](CO)N4CCCCN(C(=O)c5cccnc5)C[C@@H]34)cc2)c1`, the outcome was inactive.

With `COc1ccc(-c2cc(-c3nnc(COC(=O)C4CC4)o3)c3ccccc3n2)cc1OC`, the result was inactive.

With `COc1ccc(-c2cc(C(=O)Nc3cccc(O)c3)no2)cc1`, the call was inactive.

Consider `O=C(Nc1ccc(N2CCOCC2)c(S(=O)(=O)Nc2ccccc2Cl)c1)c1ccc(F)cc1`, for which the compound was classed as inactive.

For `COc1ccc(NC(=O)N(C)C[C@@H]2OCCCC[C@H](C)Oc3ccc(NC(=O)C4CCCCC4)cc3C(=O)N([C@H](C)CO)C[C@@H]2C)cc1`, the compound was classed as inactive.

As to `CCCCNc1c(-c2cccc(-c3cc(C(C)=O)cs3)c2)nc2ccc(C)cn12`, the compound was called inactive.

`COc1ccc(S(=O)(=O)N(C)C[C@@H]2OCCCC[C@H](C)Oc3ccc(NS(=O)(=O)c4ccc(F)cc4)cc3C(=O)N([C@@H](C)CO)C[C@@H]2C)cc1`: the outcome was inactive.

Take `C[C@H](CO)N1C[C@H](C)[C@H](CN(C)C(=O)Nc2ccc(C(F)(F)F)cc2)OCCCC[C@H](C)Oc2ccc(NC(=O)CCC(F)(F)F)cc2C1=O`: the compound was classed as inactive.

With `Cn1nnnc1Sc1ncnc2scc(-c3ccccc3C(F)(F)F)c12`, the result was inactive.

As to `O=C(Nc1ccc(-c2nc3cccnc3s2)cc1)C1CCCO1` (stereo not drawn), the compound was called inactive.

Turning to `N#C[C@@H]1[C@H](c2ccc(C#Cc3ccccc3F)cc2)[C@@H](CO)N1C(=O)C1CC1`, the compound was classed as inactive.

On to `COCC(=O)N[C@@H]1CC[C@@H](CC(=O)NCc2ccccc2OC)O[C@@H]1CO`, for which the compound was called inactive.

As for `Cc1ccc(S(=O)(=O)N(C)C[C@H]2Oc3cc(Br)ccc3S(=O)(=O)N([C@H](C)CO)C[C@H]2C)cc1`, the outcome was inactive.

Regarding `O=C(Nc1ccc(Cl)cc1Cl)c1ccc2c(c1)OCCO2`, the compound was called inactive.

Regarding `CCCCc1ccc(NC(=O)c2cnccn2)cc1`, the call was inactive.

Regarding `NCC[C@H]1CC[C@H](NS(=O)(=O)Cc2ccccc2)[C@@H](CO)O1`, the call was inactive.

On to `C[C@H](CO)N1C[C@H](C)[C@H](CN(C)C(=O)Nc2cccc3ccccc23)OCCCC[C@H](C)Oc2ccc(NC(=O)C3CCCCC3)cc2C1=O`, for which the call was inactive.

As for `Cn1nnnc1SCC(=O)N1CCN(C(=O)c2ccco2)CC1`, the compound was called inactive.

`C[C@@H]1CN([C@@H](C)CO)C(=O)c2cccc(NC(=O)Nc3ccc(C(F)(F)F)cc3)c2O[C@@H]1CN(C)C(=O)Nc1cccc2ccccc12`: the result was inactive.

In the case of `O=c1cc(-c2c(F)c(F)c(F)c(F)c2F)oc2ccccc12`, the outcome was inactive.

Turning to `CCC(=O)N(C)C[C@H]1Oc2cc(C#CCC(C)C)ccc2S(=O)(=O)N([C@H](C)CO)C[C@@H]1C`, the compound was classed as inactive.

Regarding `C[C@H](CO)N1C[C@H](C)[C@H](CN(C)C(=O)CN2CCOCC2)Oc2ncc(C#CCN(C)C)cc2C1=O`, the outcome was inactive.

For the compound `CC(=O)N1CCc2cc(S(=O)(=O)C(C)CC(=O)NCc3ccco3)ccc21` (stereo not drawn), the outcome was inactive.

For the compound `COC(=O)c1ccc2nc(-c3ccc4c(c3)OCO4)cn2c1`, the call was inactive.

Consider `C[C@H](CO)N1C[C@H](C)[C@@H](CN(C)C(=O)Nc2ccc3c(c2)OCO3)Oc2c(cccc2N(C)C)C1=O`, for which the outcome was inactive.

For the compound `C[C@@H]1CN([C@@H](C)CO)S(=O)(=O)c2ccc(C3=CCCC3)cc2O[C@H]1CN(C)C(=O)c1ccccc1`, the call was inactive.
